These results are taken from PubChem BioAssay AID2551 (National Center for Advancing Translational Sciences (NCATS), 2010).

Values joined by “and” are separate entries in the source; they are usually repeats but may differ in a detail not shown here. Equal values may be shown once. In all, about 310,000 compounds went through this assay and about 17,000 (5.5%) were called active. Another 11% or so got no clear call; they are omitted. The call rests on the fitted dose curve; in most records, active means well fitted inhibition curve with a large enough effect; inconclusive means small, poorly fitted or top-dose-only effect, or effect the other way; inactive means no such curve, though single readings can be large or run the other way. What follows is part of a selection rich in actives, with near analogues and random picks from the rest. A call without a number means that no potency is given here. More than one record can exist for a structure, and the calls need not agree.
Potency means the concentration at half of the fitted maximal effect.

Chain of Nuclear receptor ROR-gamma (Mus musculus) (P51450 whole entry, looked up, the tested form may be a part): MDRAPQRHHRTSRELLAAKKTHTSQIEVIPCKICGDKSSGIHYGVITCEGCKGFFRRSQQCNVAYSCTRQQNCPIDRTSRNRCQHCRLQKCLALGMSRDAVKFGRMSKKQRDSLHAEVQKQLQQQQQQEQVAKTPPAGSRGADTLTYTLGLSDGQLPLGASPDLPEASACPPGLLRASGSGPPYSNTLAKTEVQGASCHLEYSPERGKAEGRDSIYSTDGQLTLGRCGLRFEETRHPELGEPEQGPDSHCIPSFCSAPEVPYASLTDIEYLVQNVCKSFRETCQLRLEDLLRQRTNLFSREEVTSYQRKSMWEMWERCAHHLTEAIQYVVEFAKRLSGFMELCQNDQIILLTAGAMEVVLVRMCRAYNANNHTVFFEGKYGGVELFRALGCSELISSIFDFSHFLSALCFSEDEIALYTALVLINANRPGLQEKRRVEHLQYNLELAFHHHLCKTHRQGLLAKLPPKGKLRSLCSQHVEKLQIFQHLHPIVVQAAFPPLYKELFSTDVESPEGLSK

The assay has as its target Nuclear receptor ROR-gamma (Mus musculus) (UniProt P51450). The assay can be described thus: qHTS for inhibitors of ROR gamma transcriptional activity. Further: nearly all actives have a fitted effect of over 60% in size. To be noted: Drosophila S2 Gal4-RORgamma UAS-luciferase reporter, 20 h; series mostly up to 53.6 µM. The source says: NIH Molecular Libraries Probe Production Network [MLPCN] NIH Chemical Genomics Center [NCGC] MLPCN Grant: R03 DA026211-01 Assay Provider: Dan Littman, New York University Assay Overview: The retinoic acid-related orphan receptor (ROR) gamma is a transcription factor that has a central role in the differentiation of Th17 cells, a subset of T helper cells that secrete the inflammatory cytokines IL-17, IL-17F, and IL-22. Th17 cells have been implicated in graft versus host disease, autoimmune disease and asthma. ROR gamma is induced in naive T helper cells in the presence of TGF-beta combined with IL-6, IL-21, or IL-23, and thereafter directs the expression of the Th17 lineage cytokines. To study the mechanism of action of ROR gamma, an insect cell-based assay was screened. This Drosophila Schneider cell line was stably transfected with two vectors: a gene expressing a fusion of the Gal4 DNA binding domain and ROR gamma transactivation domain under the control of the metallothionine promoter and a Photinus luciferase reporter regulated by the Gal4 binding site enhancer, UAS. […] Small molecule inhibitors of ROR gamma activity are detected by a decrease in luciferase reporter activity.
Assay Protocol Summary: For screening, 600 cells in 4 uL/well were dispensed into white solid 1536-well plates (Grenier) using a solenoid-based dispenser. Following transfer of 23 nL compound or DMSO vehicle by a pin tool, the plates were incubated 1 hr at ambient temperature, and 1 uL/well copper sulfate (700 uM final concentration) was added. The plates were centrifuged 15 s at 1000 RPM and incubated 20 hr at ambient temperature. After addition of 1.5 uL Photinus luciferase detection reagent, the plates were incubated 10 min at ambient temperature and then read by an ViewLux (Perkin Elmer) to detect luminescence. Keywords: NIH Roadmap, MLPCN, MLI, MLSMR, qHTS, NCGC, qHTS, nuclear hormone receptor, retinoic acid-related orphan receptor, ROR gamma
A general note: qHTS replaces the single test concentration by a dilution series.
On to `O=C1CCc2cccc3c2N1CC3`, for which the Potency entry is “inactive”.

Turning to `C[C@@H]1C[C@H]2CC[C@H](O2)[C@H](C)C(=O)O[C@@H](C)C[C@@H]2CC[C@@H](O2)[C@@H](C)C(=O)O[C@H](C)C[C@H]2CC[C@H](O2)[C@H](C)C(=O)O[C@@H](C)C[C@@H]2CC[C@@H](O2)[C@@H](C)C(=O)O1`, the Potency is 0.891 µM (active).

As to `O=C1C2CCN(CC2)C1(CO)CO`, the Potency result is “inactive and 25.1 µM (active)”.

On to `C[C@@]12CCC3C(CC[C@@H]4CC(O)CC[C@@]34C)C1CCC2O` (stereo not given in full), for which the Potency entry was “inactive”.

`CCCCCn1c(=O)c(C(=O)NCc2ccccc2)c(O)c2ccccc21`: the Potency is 12.6 µM (active).

`c1ccc2sc(C3CCCNC3)nc2c1` (stereo not given): the Potency entry is “inactive”.

On to `ClCCBr`, for which the Potency result was “inactive”.

Take `N#Cc1c(Cl)c(Cl)c(Cl)c(C#N)c1Cl`: the Potency was 2.51 µM (active).

Turning to `COc1cc(-n2c(=S)[nH]c3ccc(C)cc3c2=O)c(Cl)cc1Cl`, the Potency was 2.51 µM (active).

For the molecule `C=CCSSCC=C`, the Potency result was “inactive”.

For `C[C@H]1CC[C@@]2(NC1)O[C@@H]1C[C@H]3[C@@H]4CC=C5C[C@@H](O)CC[C@]5(C)[C@@H]4CC[C@]3(C)[C@@H]1[C@@H]2C`, the Potency entry was “inactive”.

As to `CC[N+](C)(CC)CCC[n+]1c(-c2ccccc2)c2cc(N)ccc2c2ccc(N)cc21`, the Potency was 3.16 µM (active).

`O=c1[nH]c(=O)n(Cc2ccccc2)c(O)c1/C=N/Nc1c(F)c(F)c(F)c(F)c1F`: the Potency result is “inactive”.

For `Fc1ccc(C(OCCN2CCN(C/C=C\c3ccccc3)CC2)c2ccc(F)cc2)cc1`, the Potency is 14.1 µM (active).

Turning to `CC1=CC(=O)C2=C(C)C[C@H](O)[C@H]3[C@H](C)C(=O)O[C@@H]3C12` (stereo not given in full), the Potency entry is “inactive”.

Turning to `CN1CCCC(=C(c2cccs2)c2cccs2)C1`, the Potency result was “inactive”.

As to `COC(=O)N1C(c2ccccc2)C1c1ccccc1` (stereo not given), the Potency entry is “inactive”.

On to `CNCC[C@H](Oc1ccc(C(F)(F)F)cc1)c1ccccc1`, for which the Potency result was “inactive”.

`c1ccc(CN2CC[C@@]3(CCCNC3)C2)cc1`: the Potency result was “inactive”.

On to `CC[N+]1(CCOC(=O)C(O)(c2ccccc2)c2ccccc2)CCCCC1`, for which the Potency result was “inactive”.

Turning to `NC[C@H](O)c1ccc(O)cc1`, the Potency entry is “inactive”.

On to `c1ccc2sc(SNC3CCCCC3)nc2c1`, for which the Potency was 8.91 µM (active).

Turning to `Clc1ccccc1`, the Potency result was “inactive”.

Regarding `C1CC[C@H]([C@@]23C[C@H](C[C@H]4CCCN[C@H]42)[C@@H]2CCCCN2C3)NC1`, the Potency entry is “inactive”.

Turning to `COc1ccc(C2N3CC(C)(C)CN23)cc1` (stereo not given), the Potency result was “inactive”.

`COc1ccc(C2Oc3c(I)c(OC)cc(OC)c3CC2O)cc1OC` (stereo not given): the Potency result was “inactive”.

Regarding `CCC(C)C(=O)O[C@@H]1C[C@@]2(C)C(c3ccoc3)OC(=O)CC23OC2(C)O[C@@]14[C@@]1(C)C(CC(=O)OC)C5(C)CC1(O)C(O)(C5OC(=O)C1(C)OC1C)C(OC(C)=O)[C@@]34O2` (stereo not given in full), the Potency entry is “inactive”.

Regarding `O=C(O)c1ccccc1NC(=O)C1C2CCC(O2)C1C(=O)O` (stereo not given), the Potency result is “inactive”.

For `CC(=O)Oc1ccccc1C(=O)Nc1ncc([N+](=O)[O-])s1`, the Potency entry was “inactive”.

For the molecule `CN(C)C[C@H]1CCCC[C@]1(O)c1cccc(O)c1`, the Potency result was “inactive”.

Regarding `CN1C2CC3CC1C(O3)C2O` (stereo not given), the Potency result is “inactive”.

Consider `O=c1[nH]c(=S)n(C2CC2)c(O)c1/C=N/N1CCOCC1`, for which the Potency entry was “inactive”.

Regarding `CCCCCn1c(=O)c(C(=O)NCc2ccccn2)c(O)c2ccccc21`, the Potency was 5.01 µM (active).

With `C[C@H]1C/C=C/[C@@H]2[C@@H]3O[C@]3(C)[C@@H](C)[C@H]3[C@H](Cc4ccccc4)NC(=O)[C@]32OC(=O)O/C=C/[C@](C)(O)C1=O`, the Potency entry is “inactive”.

For `BrC1C(Br)C(Br)C(Br)C(Br)C1Br` (stereo not given), the Potency was 5.01 µM (active).

Regarding `Nc1ccc(-c2ccc(N)c(N)c2)cc1N`, the Potency result is “inactive”.

`Clc1ccc([C@@H]2C[C@H]3CC[C@@H]2N3)cn1`: the Potency result is “inactive”.

Regarding `O=P1(Oc2ccccc2)CC(O)C(O)C(COCc2ccccc2)O1` (stereo not given), the Potency result is “inactive”.

`COc1ccccc1-c1[se]c2ccccc2c1I`: the Potency result is “inactive”.

As to `CCC(=NCCc1ccccc1)c1c(O)n(C2CCCCC2)c(=O)[nH]c1=O`, the Potency result is “inactive”.

Consider `CCCCC/C=C\C/C=C\C/C=C\CCCCCCC(=O)NCCO`, for which the Potency result was “inactive”.

Consider `N#CC(C#N)=Cc1cc(O)c(O)c([N+](=O)[O-])c1`, for which the Potency entry was “inactive”.

In the case of `c1ccc(CCCCN2CCC(c3ccccc3)CC2)cc1`, the Potency result was “inactive”.

As to `CCC1(c2ccccc2)C(=O)NC(=O)N(C)C1=O` (stereo not given), the Potency entry was “inactive”.

On to `C=CC#N`, for which the Potency result is “inactive”.

Consider `CCC(=NCc1ccco1)c1c(O)n(Cc2ccccc2)c(=O)[nH]c1=O`, for which the Potency result was “inactive”.

With `CCN1C[C@@]2(COC)CC[C@H](OC)[C@]34[C@@H]1[C@]1(OCO[C@@]15C[C@@H](OC)C1C[C@H]3[C@H]5[C@@H]1OC)[C@H](O)[C@@H]24`, the Potency entry was “inactive”.

With `CCCCC(=O)N/N=C/c1c(O)n(CCC2=CCCCC2)c(=O)[nH]c1=O`, the Potency entry was “inactive”.

As for `CC(=O)[O][Sn]([c]1ccccc1)([c]1ccccc1)[c]1ccccc1`, the Potency is 0.891 µM (active).

As for `COc1cc2c(cc1OC)[C@@H]1C(=O)c3ccc(O)c(CC=C(C)C)c3OC1CO2` (stereo not given in full), the Potency entry was “inactive”.
